SMILES strings stand for the structures. “And” between values parts separate entries of the source, which are not always exact repeats. Equal entries are not always repeated. Inconclusive results are not listed. A number with no mark means an inactive call. The source made the active and inactive calls. Calls follow the shape of the dose curve; as a rule, active = well fitted inhibition curve with a large enough effect; inconclusive = small, poorly fitted or top-dose-only effect; inactive = flat fitted curve, though single readings scatter.
% is scaled to controls: 0 for no effect and ±100 for the full control effect; potency is read from the fitted curve at half-maximal effect.

In this assay the test system is HaCat. In words: Cytotoxic Profiling of Annotated Libraries Using Quantitative High-Throughput Screening (AID 1296008). Also: nearly all actives have a fitted effect of over 60% in size. Conditions: Five cell lines viability, CellTiter-Glo ATP luminescence, 48-72 h; max response: stronger effect = lower value. An outline of the steps:
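Compounds were pin-transferred onto cells and incubated 48 or 72 hr at 37 degree Celsius, 95% humidity. CellTiter-Glo was added, plates sat 10 min at room temperature, then ATP-coupled luminescence was imaged as the viability read-out.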
(In general: In ATP-based viability assays light output follows the ATP content of the culture.)
Take `CCCCCCCCCCCCCCCC[N+](C)(C)C`: the Potency was 2110 nM (active).
Consider `C=C[C@@H]1CN2CCC1C[C@@H]2[C@@H](O)c1ccnc2ccccc12` (stereo not given in full), for which the max response is -17.4%.
For the compound `O=c1cccc2n1CC1CNC[C@H]2C1`, the max response is -12.2%.
With `CCC(=O)O[C@@H]1C=C2CCC3C(CCC4(C)C3CC[C@@H]4OC(=O)CC)C2CC1` (stereo not given in full), the max response was -20.7%.
Still for that read-out and setting: the figure for `CCNC(=O)C[C@@H]1N=C(c2ccc(Cl)cc2)c2cc(OC)ccc2-n2c(C)nnc21` is -10.8%.
On the same count and under the same terms, the figure for `CC1(N2CCC(n3c([C@@H]4CCCNC4)nc4ccccc43)CC2)CCCCCCC1` is -28.8%; for `CC(C)NCC(O)c1ccc([N+](=O)[O-])cc1` (stereo not given) it is -38.9%.
For `C[C@@H]1CC[C@H]2[C@@H](C)C(=O)O[C@@H]3O[C@@]4(C)CC[C@H]1[C@]32OO4`, the max response is -10.9%.
Regarding `CN[C@@H](C)[C@H](O)c1ccccc1`, the max response is 1.69%.
Still for that read-out and setting: the value for `O=C1CCC[C@@H]2[C@H]3CCCN4CCC[C@@H](CN12)[C@@H]34` was 3.98%; that for `C=CC(=O)NCNC(=O)C=C` was -16.1%.
On the same count and under the same terms, the figure for `CC(C)(O)C(=O)Nc1ccc([N+](=O)[O-])c(C(F)(F)F)c1` is -2.45%; for `Cc1ccc(Cl)c(O)c1` it is -3.88%.
Regarding `CC1=C(C(=O)O)N2C(=O)[C@@H](N)[C@H]2SC1`, the max response is 3.51%.
On the same count and under the same terms, the figure for `CC(C)[C@]12O[C@@H]1[C@@H]1O[C@]13[C@]1(O[C@H]1C[C@@H]1C4=C(CC[C@@]13C)C(=O)OC4)[C@H]2O` is -144%.
The same measure, in the same setting: the figure for `COc1cc2cc(c1Cl)N(C)C(=O)C[C@H](OC(=O)C(C)C)[C@]1(C)O[C@H]1[C@H](C)[C@@H]1C[C@@](O)(NC(=O)O1)[C@H](OC)C=CC=C(C)C2` is -21.1%; for `O=S(=O)(O)C(F)(F)C(F)(F)C(F)(F)C(F)(F)F` it is 2.96%; for `CC(C)(C)c1cc(C=C(C#N)C#N)cc(Br)c1O` it is 3.48%.
On the same count and under the same terms, the value for `CC(=Cc1csc(C)n1)[C@@H]1C[C@H]2O[C@]2(C)CCC[C@H](C)[C@@H](O)[C@@H](C)C(=O)C(C)(C)[C@@H](O)CC(=O)O1` was -55%.
With `C[C@]12CC[C@@H]3[C@@H](CCC4=CC(=O)CC[C@@H]43)[C@@H]1CC[C@@H]2OC(=O)CCc1ccccc1`, the max response is -22.8%.
Take `NC1=NC(=O)N2CC12` (stereo not given): the compound was classed as inactive.
Consider `c1ccc2c(CN3CCNCC3)cccc2c1`, for which the max response was 2.18%.
For `CCCC[N+]1(C)[C@H]2CC(OC(=O)[C@H](CO)c3ccccc3)C[C@H]1[C@H]1O[C@H]12` (stereo not given in full), the compound was called inactive.
In the case of `CCOCCOC(C)=O`, the max response is -11.2%.
Still for that read-out and setting: the figure for `C#CC1(O)CCC2C3CCC4=CC(=O)CCC4(C)C3CCC21C` (stereo not given) is -0.0987%.
For `COC(C)(C)CCCC(C)C/C=C/C(C)=C/C(=O)OC(C)C` (stereo not given), the compound was classed as inactive.
In the case of `NC1CC1c1ccccc1` (stereo not given), the max response was -2.49%.
For the compound `O=C1C=CC[C@@H]2[C@H]3CCCN4CCC[C@@H](CN12)[C@@H]34`, the max response was -19.8% and -9.45%.
On to `O=C(O)COc1ccccc1`, for which the result was inactive.
In the case of `Cc1[nH]nc2ccc(-c3cncc(OC[C@@H](N)Cc4c[nH]c5ccccc45)c3)cc12`, the Potency is 1180 nM (active).
With `C[C@]12CCC(=O)C(O)=C1CC[C@@H]1[C@H]3CCC(=O)[C@@]3(C)CC[C@@H]12`, the max response was -3.05%.
Turning to `O=[N+]([O-])/N=C1\NCCN1Cc1ccc(Cl)nc1`, the max response was -1.41%.
Still for that read-out and setting: the value for `O=C(N[C@@H](COc1ccc2[nH]c(=O)[nH]c2c1)c1ccccc1)c1cccn(Cc2ccc(F)c(F)c2)c1=O` was -18%.
On to `C[C@]12Cc3cn[nH]c3C[C@@H]1CC[C@@H]1[C@H]2CC[C@@]2(C)[C@H]1CC[C@]2(C)O`, for which the outcome was inactive.
On to `Nc1c(Cl)c(Cl)c(Cl)c(Cl)c1Cl`, for which the max response was -3.9%.
